# High-throughput results as filed in PubChem BioAssay.
# The list is not random: actives were taken first. Their share in the collection is about 9.4%.
# NPC1 promoter act – activates the NPC1 promoter | Huh7 NPC1 promoter luciferase reporter, 24 h | Potency, µM (highest dose often 9.22 µM), inactives show top-dose activation, actives largely listed as activators | 320,000 compounds, 2.4% hits; note: % of control where 0% means no effect; nearly all actives have a fitted effect of over 60% in size
#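 Huh7 cells stably carrying NPC1 promoter–luciferase, plated in Opti-MEM with 10% FBS for 2 h, were exposed to compound in DMSO for 24 h at 37 °C; luciferase reagent was added for 10 min and luminescence read.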
# FLuc counter – counter-screen for miR-21 project: firefly luciferase inhibitors or activators; purified FLuc, Km substrates, luminescence inhibition; Potency, µM (titrated, usually from 57.5 µM), without a hit: at the highest dose activity change, negative = inhibition, hits mostly inhibitors; 360,000 compounds, 6.9% hits; AID 588342;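 note: plate controls were vehicle for no effect and reference inhibitor for full effect; nearly all actives have a fitted effect of over 55% in size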
# Target sequence (P08659 whole entry, looked up): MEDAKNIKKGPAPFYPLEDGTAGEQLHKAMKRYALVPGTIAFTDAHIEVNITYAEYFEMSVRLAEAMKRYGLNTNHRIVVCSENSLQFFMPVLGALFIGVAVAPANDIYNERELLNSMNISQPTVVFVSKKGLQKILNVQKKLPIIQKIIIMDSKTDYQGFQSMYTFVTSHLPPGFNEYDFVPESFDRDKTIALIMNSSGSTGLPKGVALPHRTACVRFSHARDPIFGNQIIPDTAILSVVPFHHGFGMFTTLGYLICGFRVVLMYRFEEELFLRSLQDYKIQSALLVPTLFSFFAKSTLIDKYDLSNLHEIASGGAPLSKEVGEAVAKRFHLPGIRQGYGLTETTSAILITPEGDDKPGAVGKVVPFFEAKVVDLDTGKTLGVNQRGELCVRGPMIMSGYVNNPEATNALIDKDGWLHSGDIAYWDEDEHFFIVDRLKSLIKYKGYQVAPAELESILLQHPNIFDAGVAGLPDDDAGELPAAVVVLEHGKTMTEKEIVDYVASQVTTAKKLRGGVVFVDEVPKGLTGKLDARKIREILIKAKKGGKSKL
#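 Biochemical qHTS of compounds, final roughly 60 µM downward over six points, against 10 nM purified firefly luciferase using Km concentrations of substrates (10 uM D-luciferin, 10 uM ATP) in Tris acetate pH 7.5 buffer; luminescence output.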
# Rab9 promoter act – activates the Rab9 promoter; Huh7 Rab9 promoter-luciferase reporter, luminescence, 24 h; AID 485297; 320,000 compounds, 2.8% hits; Potency, µM (top dose mostly 9.22 µM), for inactives: at the top dose activation, negative = inhibition, actives largely listed as activators; note: % of control where 0% means no effect; nearly all actives have a fitted effect of over 60% in size
#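 Using Huh7 cells stably transfected with Rab9 promoter–luciferase, compounds were incubated 24 h at 37 °C, 5% CO2; luciferase luminescence was read 10 min after reagent addition.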
# ELG1 genotoxic – induces genotoxicity in HEK293T cells with luciferase-tagged ELG1. HEK293T ELG1-luciferase reporter, luminescence, 16 h. Potency, µM (doses to about 46 µM), without a hit: at the highest dose activity change, positive = activation, usual class: activators. 330,000 compounds, 1.3% hits. AID 504466; note: % of control where 0% means no effect; nearly all actives have a fitted effect of over 60% in size
#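 Cells (2,000/well) expressing the ELG1-luciferase fusion are dosed by pin tool and kept 16 hr at 37 °C, 5% CO2. Signal comes from ONE-Glo luciferase reagent after 30 min at room temperature.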
# SMN2 splice enh – SMN2 splice variant enhancement; HEK293 SMN2-luciferase splicing reporter, luminescence, 30-36 h; Potency, µM (top dose mostly 46.1 µM), for inactives: at the highest dose activity change, positive = activation, hits mostly activators; 210,000 compounds, 2.8% hits; AID 1458; note: % of control where 0% means no effect; nearly all actives have a fitted effect of over 55% in size
#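 HEK293 cells carry an SMN2 minigene-luciferase reporter in which exon 7 inclusion puts luciferase in frame. Cells were seeded at 2000 cells/well, attached for 10-12 hours, then exposed to compounds for 30-36 hours at 37C before ONE-Glo luminescence.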
# ELG1 repair inh – blocks ELG1-dependent DNA repair in HEK293T cells. 330,000 compounds, 2.3% hits. HEK293T ELG1-luciferase reporter, luminescence, 16 h; DNA damage induced by 5-fluorouridine. Potency, µM (top dose mostly 46.1 µM), for inactives: top-dose activity change, negative = inhibition, actives largely listed as inhibitors; note: % is set by controls: 0 for no effect and ±100 for the full control effect; nearly all actives have a fitted effect of over 55% in size
#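 DMSO vehicle served as the neutral condition. Each well held 2,000 cells given 5-fluorouridine plus compound; after 16 hr at 37 °C/5% CO2, ONE-Glo was added and luciferase measured 30 min later.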
# * marks the source's active call; other numbers are inactive results; ? = inconclusive; nt = no result shown; [ ] = dose if it differs, or a comment. Calls come from the whole dose curve; as a rule, active = well fitted curve in the direction sought with a large enough effect; inconclusive = small, poorly fitted or top-dose-only effect, or another doubt; inactive = no such curve, though single readings can be large; an effect the other way counts as inactive or inconclusive. Potency is the fitted concentration of half-maximal effect.
SMILES,NPC1 promoter act,FLuc counter,Rab9 promoter act,ELG1 genotoxic,SMN2 splice enh,ELG1 repair inh
O=C(Nc1ccc(SC(F)F)cc1)C1=COCCO1,1.3µM*,4.8µM*,1µM*,2.6µM*,11µM*,?
CN(c1ccc(C(=O)NCCSCc2c(F)cccc2Cl)cc1)S(C)(=O)=O,-8%,3%,-14%,-3%,nt,13µM*
COc1cc(/C=C2\SC(=S)N(Nc3ccccc3)C2=O)cc(OC)c1OC,1%,-10%,3%,0%,-4%,-13%
CC(=O)Nc1ccc(NC(=O)C(NC(=O)C2CCC(C)CC2)C(C)C)cc1 (configuration not stated),nt,-3%,nt,nt,0%,nt
O=C(Nc1ccc2c(c1)N(C1CCCC1)C(=O)c1ccccc1S2)c1cccc(F)c1,nt,7%,nt,nt,nt,nt
O=C(N/N=C/C(Cl)=C/c1ccccc1)c1ccco1,2.2µM*,5.4µM*,1.4µM*,?,nt,?
O=C(N/N=C/c1cn(-c2cccs2)nc1-c1ccccc1)c1ccccc1Cl,6%,12µM*,-3%,5%,20µM*,?
Cc1cc(C)nc(NC(=O)/C=C/c2ccc(Cl)cc2Cl)c1,?,7.6µM*,3.5µM*,?,10%,?
CCN(Cc1ccccc1)C(=O)Nc1ccc2c(c1)N(C)C(=O)c1ccccc1S2,nt,-11%,nt,nt,nt,nt
O=S(=O)(O)O,nt,nt,nt,nt,0%,nt
CCOC(=O)CN1C(=O)S/C(=C/c2ccc3c(c2)n(C)c(=O)n3C)C1=O,0%,?,-5%,21µM*,16µM*,?
O=C(Oc1ccccc1C(=O)Nc1ccccc1)c1ccccc1Br,-4%,17µM*,19%,?,23%,?
O=C(Nc1ccc2c(c1)OCO2)C1CC(c2ccccc2O)=NO1 (configuration not stated),4%,-10%,18%,11%,nt,11%
O=c1oc(CCCO)cc2ccc(C#Cc3cccnc3)cc12,nt,nt,nt,13%,nt,?
Cc1cc(C)n2nc(SCc3nnc(SCc4ccccc4C)s3)nc2n1,0%,?,-2%,-6%,-23%,?
O=C(CCSc1ccccc1)NC1CCCC1,3%,15µM*,1%,?,21%,?
CCCC(=O)Oc1c(Sc2ccc(Cl)cc2)c(C)nn1-c1ccccc1,nt,11µM*,nt,nt,-4%,nt
Cc1ccc2cccc(OCCOCCOc3ccccc3Br)c2n1,-1%,-7%,-1%,-8%,-5%,-28%
COc1ccc(-c2c(C)nc3c(-c4ccc(F)cc4)cnn3c2N)cc1,0.5µM*,0.85µM*,0.45µM*,?,nt,?
CCc1ccccc1NC(=O)C(=O)NCC(c1cccnc1)N1CCc2ccccc21 (configuration not stated),nt,-2%,nt,nt,nt,nt
CCOC(=O)c1sc(N)c(C(=O)OCC)c1C,?,21µM*,?,?,nt,?
Cc1cc(C)cc(NC(=O)Cc2ccc(-n3cccc3)cc2)c1,0%,1%,-2%,1%,-18%,17%
COCCc1ccc(OC[C@H](O)CNC(C)C)cc1,nt,nt,nt,nt,2%[20.6 µM],nt
COc1ccc2c(C)cc(SCC(=O)c3ccc4c(c3)OCO4)nc2c1,-1%,?,7%,-7%,-11%,?
C=CCn1c(NCc2ccc(N(C)C)cc2)nc2ccccc21,18%,24µM*,13%,5%,30%,?
SMILES,NPC1 promoter act,FLuc counter,Rab9 promoter act,ELG1 genotoxic,SMN2 splice enh,ELG1 repair inh
CCOC(=O)c1c(NC(=O)Nc2ccc(F)cc2)sc(C(=O)N(C)C)c1C,nt,-6%,nt,nt,-3%,nt
Cc1ccc(C(=O)O/N=C(\N)Cc2cccs2)cc1[N+](=O)[O-],2.2µM*,0%,3.2µM*,?,nt,?
Cc1ccc(Cn2ccn(Cc3ccc(C)cc3)c(=O)c2=O)cc1,nt,2%,nt,nt,nt,nt
CC(C)(C)CC(=O)Nc1ccc(Nc2ccccc2)cc1,28%,12µM*,3.2µM*,11%,-6%,?
O=C(N/N=C/C1CC2CCC1C2)c1c[nH]c2ccccc12 (configuration not stated),0%,4.8µM*,-4%,-1%,nt,-12%
CCOc1ccc(-c2cc(CCCC(=O)NCCC(C)C)no2)cc1,17%,6µM*,25%,4%,-12%,?
Cc1cc(=O)n2[nH]c(C)cc2n1,-4%,2%,3%,0%,-15%,-8%
O=c1c(N2CCc3ccccc3C2)csc2ccccc12,nt,9.5µM*,nt,nt,nt,nt
COC(=O)c1ccc(COc2ccc(/C=N/NC(N)=S)cc2)o1,0%,-3%,-4%,-2%,nt,15µM*
CN(C)CCNS(=O)(=O)N(C)C,nt,nt,nt,nt,3%[9.22 µM],nt
COc1ccc(NC(=O)Nc2ccc(F)cc2F)cc1,2.2µM*,5.4µM*,2.8µM*,?,20µM*,?
Cc1c(C(=O)NCc2cccc(Cl)c2)sc2ncnc(N(C)C3CCCCC3)c12,nt,4%,nt,nt,nt,nt
Cc1ccc(OCC(=O)NNC(=S)NC(=O)C2CC2)c(C)c1,-5%,13µM*,-8%,8%,nt,?
CCOC(=O)Cc1ccc(NC(=O)N(Cc2ccc(OC)cc2)C2CCN(C(C)=O)CC2)cc1,nt,-3%,nt,nt,nt,nt
O=C(N/N=C/c1ccccc1)c1ccc(CN2C(=O)c3cccc4cccc2c34)cc1,-3%,-19%,4%,-3%,-7%,?
CCCc1c(C(=O)N/N=C/c2cccc3ccccc23)nnn1-c1nonc1N,-1%,-2%,-4%,2%,nt,3%
CCc1ccc(Nc2ncc3c(n2)CC(C)(C)CC3=O)cc1,3.2µM*,15µM*,2.5µM*,?,nt,?
CCC(=O)Nc1ccc2ccccc2c1,4%,?,1%,13%,29%,?
COCCNC(=O)COc1ccc(C)cc1C,0%,-2%,14%,10%,7%,48%
Cn1c(SCC(=O)Nc2nccs2)nnc1-c1ccc(S(=O)(=O)N2CCCC2)cc1,1%,-1%,-2%,-10%,-29%,-9%
O=C(O)c1cc(N/N=C/C=C/c2ccccc2[N+](=O)[O-])ccc1Cl,1.4µM*,19µM*,3.5µM*,?,nt,?
CN(C)c1cccc(C(=O)NC2CCCCCC2)c1,?,13µM*,3.2µM*,18µM*,13µM*,?
